Results published in PubChem BioAssay (NCI).
Compounds without any hit were thinned out: in the full panel of roughly 79,000, 15% have a hit. Activity calls are given as the source filed them. No stated cut-off is given here; in the data, active means growth inhibition above about 70%; inactive means the rest.

assay: NCI Yeast Anticancer Drug Screen. Data for the rad50 strain (AID 155);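 further: 0% = growth of vehicle-only cultures of the same strain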; conditions: S. cerevisiae rad50 strain growth inhibition; at 50.0 µM; stronger effect = higher value
Procedure, shortened: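 Compounds were tested on a yeast strain with an engineered DNA damage repair alteration; the reported value is growth inhibition normalised to vehicle treatment.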

Question: For `Cc1nc(-[n+]2nc(-c3ccccc3)nn2-c2ccccc2)sc1C`, which growth inhibition is on record?
Answer: Its growth inhibition is 3.3% (inactive).

Question: With `CC(=O)[C-](C(C)=O)c1ccccc1.CC(=O)[C-](C(C)=O)c1ccccc1.CC(=O)[C-](C(C)=O)c1ccccc1.[Cl-].[Zr+4]` as the compound, how does the growth inhibition read?
Answer: The growth inhibition was 27.4% (inactive).

Question: With `O=C1NC(N/N=C\c2ccccc2)=N/C1=C/c1ccc(Cl)cc1` as the compound, how does the growth inhibition read?
Answer: The growth inhibition was 22.6% (inactive).

Question: With `CC1(C)Oc2ccc3c(=O)cc(-c4ccc(F)cc4)oc3c2C1C(=O)O` (stereo unspecified) as the compound, how does the growth inhibition read?
Answer: The growth inhibition was -2.3% (inactive).

Question: For `C=C1C(=O)OC2/C=C(\CO)CC/C=C(\CO)CC(OC(=O)C(C)C)C12` (stereo unspecified), which growth inhibition is on record?
Answer: The growth inhibition was -17% (inactive).

Question: With `N#CC(=S)Nc1ccc(F)cc1` as the compound, how does the growth inhibition read?
Answer: The growth inhibition was 20.2% (inactive).

Question: Which growth inhibition does the source give for `COC(=O)c1cnn2c1n[n+]([O-])c1ccccc12` here?
Answer: Its growth inhibition is -36.3% (inactive).

Question: For `Cc1ccc(OC2CC(n3cnc4ncnc(Cl)c43)OC2Oc2ccc(C)cc2)cc1` (stereo unspecified), which growth inhibition is on record?
Answer: Its growth inhibition is 21% (inactive).

Question: For `c1ccc(-c2cccc3ccccc23)cc1`, which growth inhibition is on record?
Answer: Its growth inhibition is 32.6% (inactive).

Question: For `O=C(O)c1cn(C2CC2)c2cc(N3CCNCC3)c(F)cc2c1=O`, which growth inhibition is on record?
Answer: Its growth inhibition is 8.9% (inactive).

Question: With `Cn1cnc2c(=O)[nH]c(=O)[nH]c21` as the compound, how does the growth inhibition read?
Answer: The growth inhibition was 25.9% (inactive).

Question: For `COc1c2c(c3c(c1OC)c(=O)c1ccccc1n3C)OCO2`, which growth inhibition is on record?
Answer: The growth inhibition was 6.25% (inactive).

Question: For `CCCCCCCCCC(O)CC(=O)c1c(O)cccc1O` (stereo unspecified), which growth inhibition is on record?
Answer: Its growth inhibition is 69.8% (inactive).

Question: With `O=S(=O)(O)c1cc(O)c2c(O)cc(S(=O)(=O)O)cc2c1` as the compound, how does the growth inhibition read?
Answer: The growth inhibition was -0.75% (inactive).

Question: Which growth inhibition does the source give for `CCOC(=O)C(=O)C(CCC(=O)c1ccc2ccccc2c1O)C(=O)OCC` (stereo unspecified) here?
Answer: Its growth inhibition is 2.6% (inactive).

Question: For `CCOC(=O)COc1cc(-c2ccccc2)nc2cc(F)ccc12`, which growth inhibition is on record?
Answer: Its growth inhibition is 10.5% (inactive).
